PubChem BioAssay AID1159580 (chemical genetic matrix, 2015)
The campaign covered roughly 5,500 compounds. About 2,000 (36%) were called active. Not shown: some 18% with an inconclusive outcome. Rule as the data show it: active = normalized growth mostly below about 0.91 (no sharp cut-off); inconclusive = no clear call, values can overlap the other calls; inactive = mostly above about 0.92. The list shows a part of the results.

Test: chemical genetic growth profiling, strain panel (AID 1159580);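 also: tested at 20 µM; growth read once vehicle control cultures reached saturation at 30 °C; 1 = growth at the plate median or of vehicle wells; lower values mean less growth of the strain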
Settings: growth OD

Measured: normalized growth

CN1CCC[C@H]1c1cccnc1
inactive: S. cerevisiae deletion strains, locus YJR075W, strain HOC1, active compounds read low 0.999 | S. cerevisiae deletion strains, locus YKL009W, strain mrt4, active compounds read low 0.975 | S. cerevisiae deletion strains, locus YKL068W, active compounds read low 0.983 | S. cerevisiae deletion strains, locus YKL085W, strain MDH1 (second series), active compounds read low 0.984 | S. cerevisiae deletion strains, locus YKL085W, strain MDH1, active compounds read low 0.984 | S. cerevisiae deletion strains, locus YKL160W, strain elf1, active compounds read low 1.01 | S. cerevisiae deletion strains, locus YKL190W, strain CNB1, active compounds read low 1 | S. cerevisiae deletion strains, locus YKR001C, strain vps1, active compounds read low 0.986 | S. cerevisiae deletion strains, locus YKR026C, strain gcn3, active compounds read low 1.04 | S. cerevisiae deletion strains, locus YKR091W, strain srl3, active compounds read low 1.02 | S. cerevisiae deletion strains, locus YLL001W, strain dnm1, active compounds read low 1.05 | S. cerevisiae deletion strains, locus YLL026W, active compounds read low 1.02 | S. cerevisiae deletion strains, locus YLL041C, strain sdh2, active compounds read low 1.02 | S. cerevisiae deletion strains, locus YLR027C, strain aat2, active compounds read low 1.01 | S. cerevisiae deletion strains, locus YLR039C, strain RIC1, active compounds read low 0.981 | S. cerevisiae deletion strains, locus YLR058C, strain SHM2, active compounds read low 0.987 | S. cerevisiae deletion strains, locus YLR102C, strain apc9, active compounds read low 0.995 | S. cerevisiae deletion strains, locus YLR113W, strain HOG1, active compounds read low 0.921 | S. cerevisiae deletion strains, locus YLR221C, strain rsa3, active compounds read low 1.04 | S. cerevisiae deletion strains, locus YLR258W, strain gsy2, active compounds read low 1.02 | S. cerevisiae deletion strains, locus YLR262C, strain YPT6 (second series), active compounds read low 1.04 | S. cerevisiae deletion strains, locus YLR262C, strain YPT6, active compounds read low 1.01 | S. cerevisiae deletion strains, locus YLR268W, strain sec22, active compounds read low 1 | S. cerevisiae deletion strains, locus YLR320W, strain mms22, active compounds read low 1.03 | S. cerevisiae deletion strains, locus YLR330W, strain CHS5, active compounds read low 0.987 | S. cerevisiae deletion strains, locus YLR342W, strain FKS1 (second series), active compounds read low 0.976 | S. cerevisiae deletion strains, locus YLR342W, strain FKS1, active compounds read low 1.02 | S. cerevisiae deletion strains, locus YLR357W, strain rsc2, active compounds read low 1.04 | S. cerevisiae deletion strains, locus YLR370C, strain arc18, active compounds read low 1.03 | S. cerevisiae deletion strains, locus YLR371W, strain rom2, active compounds read low 0.99 | S. cerevisiae deletion strains, locus YLR384C, strain iki3, active compounds read low 1.04 | S. cerevisiae deletion strains, locus YLR418C, strain cdc73, active compounds read low 1.02 | S. cerevisiae deletion strains, locus YML016C, strain PPZ1, active compounds read low 0.99 | S. cerevisiae deletion strains, locus YML032C, strain rad52, active compounds read low 0.999 | S. cerevisiae deletion strains, locus YML120C, strain ndi1, active compounds read low 1.03 | S. cerevisiae deletion strains, locus YML124C, strain tub3, active compounds read low 0.992 | S. cerevisiae deletion strains, locus YMR058W, strain fet3, active compounds read low 1.03 | S. cerevisiae deletion strains, locus YMR078C, strain ctf18, active compounds read low 0.979 | S. cerevisiae deletion strains, locus YMR125W, strain sto1, active compounds read low 1.05 | S. cerevisiae deletion strains, locus YMR129W, active compounds read low 1.04 | S. cerevisiae deletion strains, locus YMR205C, strain PFK2, active compounds read low 1.03 | S. cerevisiae deletion strains, locus YMR223W, strain ubp8, active compounds read low 0.978 | S. cerevisiae deletion strains, locus YMR231W, strain pep5, active compounds read low 1.03 | S. cerevisiae deletion strains, locus YMR263W, strain SAP30, active compounds read low 1.02 | S. cerevisiae deletion strains, locus YMR307W, strain GAS1, active compounds read low 0.946 | S. cerevisiae deletion strains, locus YNL067W, strain RPL9B, active compounds read low 1.02 | S. cerevisiae deletion strains, locus YNL071W, strain lat1, active compounds read low 1.04 | S. cerevisiae deletion strains, locus YNL128W, strain TEP1, active compounds read low 1.02 | S. cerevisiae deletion strains, locus YNL153C, strain GIM3, active compounds read low 1.02 | S. cerevisiae deletion strains, locus YNL183C, strain NPR1, active compounds read low 0.938 | S. cerevisiae deletion strains, locus YNL209W, strain ssb2, active compounds read low 1.03 | S. cerevisiae deletion strains, locus YNL233W, strain BNI4, active compounds read low 1.01 | S. cerevisiae deletion strains, locus YNL248C, strain rpa49, active compounds read low 1.03 | S. cerevisiae deletion strains, locus YNL250W, strain rad50, active compounds read low 0.988 | S. cerevisiae deletion strains, locus YNL271C, strain bni1, active compounds read low 0.985 | S. cerevisiae deletion strains, locus YNL298W, strain CLA4, active compounds read low 1 | S. cerevisiae deletion strains, locus YNL307C, strain MCK1, active compounds read low 1 | S. cerevisiae deletion strains, locus YNL322C, strain KRE1 (second series), active compounds read low 1.04 | S. cerevisiae deletion strains, locus YNL322C, strain KRE1, active compounds read low 0.992 | S. cerevisiae deletion strains, locus YNR049C, strain mso1, active compounds read low 1.02 | S. cerevisiae deletion strains, locus YNR052C, strain pop2, active compounds read low 0.972 | S. cerevisiae deletion strains, locus YOL006C, strain TOP1, active compounds read low 0.988 | S. cerevisiae deletion strains, locus YOL012C, strain htz1 1.12 | S. cerevisiae deletion strains, locus YOL147C, strain pex11, active compounds read low 0.996 | S. cerevisiae deletion strains, locus YOR001W, strain rrp6, active compounds read low 1.02 | S. cerevisiae deletion strains, locus YOR061W, strain CKA2, active compounds read low 0.999 | S. cerevisiae deletion strains, locus YOR069W, strain VPS5, active compounds read low 0.988 | S. cerevisiae deletion strains, locus YOR070C, strain gyp1, active compounds read low 1.02 | S. cerevisiae deletion strains, locus YOR080W, strain dia2, active compounds read low 1.03 | S. cerevisiae deletion strains, locus YOR083W, strain WHI5, active compounds read low 1.02 | S. cerevisiae deletion strains, locus YOR106W, strain vam3, active compounds read low 1.07 | S. cerevisiae deletion strains, locus YOR136W, strain idh2, active compounds read low 0.988 | S. cerevisiae deletion strains, locus YOR144C, strain elg1, active compounds read low 0.993 | S. cerevisiae deletion strains, locus YOR184W, strain ser1, active compounds read low 0.959 | S. cerevisiae deletion strains, locus YOR231W, strain MKK1, active compounds read low 0.952 | S. cerevisiae deletion strains, locus YOR265W, strain rbl2, active compounds read low 1.03 | S. cerevisiae deletion strains, locus YOR270C, strain vph1, active compounds read low 1.12 | S. cerevisiae deletion strains, locus YOR290C, strain snf2, active compounds read low 1.02 | S. cerevisiae deletion strains, locus YOR316C, strain cot1, active compounds read low 0.989 | S. cerevisiae deletion strains, locus YPL051W, strain arl3, active compounds read low 1.01 | S. cerevisiae deletion strains, locus YPL055C, strain LGE1, active compounds read low 1.04 | S. cerevisiae deletion strains, locus YPL078C, strain atp4, active compounds read low 1.03 | S. cerevisiae deletion strains, locus YPL106C, strain sse1, active compounds read low 1 | S. cerevisiae deletion strains, locus YPL240C, strain hsp82, active compounds read low 1.03 | S. cerevisiae deletion strains, locus YPL241C, strain CIN2, active compounds read low 0.996 | S. cerevisiae deletion strains, locus YPL256C, strain CLN2, active compounds read low 0.943 | S. cerevisiae deletion strains, locus YPR119W, strain clb2, active compounds read low 1 | S. cerevisiae deletion strains, locus YPR141C, strain kar3, active compounds read low 0.968 | S. cerevisiae deletion strains, locus YPR163C, strain tif3, active compounds read low 0.999 | S. cerevisiae deletion strains, locus YPR167C, strain met16, active compounds read low 0.99 | S. cerevisiae deletion strains, strain wtn01, active compounds read low 0.998 | S. cerevisiae strains, strain wild type, active compounds read low 0.999
